Consider 60 compounds from PubChem BioAssay AID588458 (Sanford-Burnham Center for Chemical Genomics, 2011).

About 3,000 (0.83%) of roughly 360,000 compounds were called active. Only a selection was taken, and actives are over-represented in it overall. Values without a mark were called inactive. No stated cut-off is given here; in the data, active means inhibition above about 50%; inactive means the rest.

In this experiment the target is DNA (cytosine-5)-methyltransferase 1 (Homo sapiens) (UniProt P26358). Briefly: inhibition of DNA methyltransferase DNMT1 – biochemical, molecular beacon, fluorescence, HinP1I cleavage, uHTS, primary screen (AID 588458). The following applies: at 10 µM, hits give high values.
Sequence of DNA (cytosine-5)-methyltransferase 1 (Homo sapiens) (P26358 504-1616 limits assumed): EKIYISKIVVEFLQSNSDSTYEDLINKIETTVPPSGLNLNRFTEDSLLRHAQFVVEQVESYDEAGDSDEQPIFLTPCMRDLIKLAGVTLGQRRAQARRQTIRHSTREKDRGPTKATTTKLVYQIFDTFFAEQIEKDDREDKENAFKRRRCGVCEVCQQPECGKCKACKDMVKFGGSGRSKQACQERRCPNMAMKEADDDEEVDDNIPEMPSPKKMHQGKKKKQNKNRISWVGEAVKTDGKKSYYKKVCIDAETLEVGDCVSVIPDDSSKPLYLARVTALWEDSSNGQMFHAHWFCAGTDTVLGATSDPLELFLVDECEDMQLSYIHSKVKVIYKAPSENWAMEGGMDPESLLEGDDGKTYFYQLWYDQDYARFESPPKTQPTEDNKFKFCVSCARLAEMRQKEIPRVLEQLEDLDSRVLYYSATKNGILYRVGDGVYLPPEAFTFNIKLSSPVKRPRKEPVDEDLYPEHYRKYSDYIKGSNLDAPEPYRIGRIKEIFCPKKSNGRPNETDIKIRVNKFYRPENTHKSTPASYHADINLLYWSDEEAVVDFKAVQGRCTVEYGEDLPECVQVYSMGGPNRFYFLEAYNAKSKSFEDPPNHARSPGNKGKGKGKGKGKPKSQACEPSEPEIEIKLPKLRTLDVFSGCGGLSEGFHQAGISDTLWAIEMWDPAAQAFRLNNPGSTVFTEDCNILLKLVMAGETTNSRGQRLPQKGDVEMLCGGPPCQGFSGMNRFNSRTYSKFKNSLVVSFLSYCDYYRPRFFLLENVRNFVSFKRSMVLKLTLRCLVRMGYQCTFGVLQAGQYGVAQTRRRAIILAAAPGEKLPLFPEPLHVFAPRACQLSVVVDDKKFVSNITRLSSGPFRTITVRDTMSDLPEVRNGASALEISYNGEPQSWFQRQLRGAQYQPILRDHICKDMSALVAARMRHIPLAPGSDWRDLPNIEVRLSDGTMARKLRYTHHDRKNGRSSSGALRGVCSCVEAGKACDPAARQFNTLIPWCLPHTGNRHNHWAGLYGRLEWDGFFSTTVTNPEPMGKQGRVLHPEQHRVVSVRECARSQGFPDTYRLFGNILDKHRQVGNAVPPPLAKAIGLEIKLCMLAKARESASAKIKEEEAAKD
As to `Cc1ccc2[nH]c(=O)c(CN3CCCCC3)c(-c3ccccc3)c2c1`, the inhibition (reported as % activation of signal) is -7.9%.

As for `COCCNC(=O)CSc1nc(N)c(NC(=O)c2ccco2)c(=O)[nH]1`, the inhibition (reported as % activation of signal) is 4.39%.

Take `CCN(CC)S(=O)(=O)c1ccc(NC(=O)c2cccnc2Cl)c(NC(=O)c2cccnc2Cl)c1`: the inhibition (reported as % activation of signal) was -0.07%.

Turning to `CC1(C)CC(=O)C(C=NCCC2=CCCCC2)=C(O)C1`, the inhibition (reported as % activation of signal) was 6.68%.

`Cc1cc([N+](=O)[O-])ccc1NS(=O)(=O)c1ccccc1`: the inhibition (reported as % activation of signal) is 3.46%.

Consider `O=C(COC(=O)C1CCCCC1)Nc1ccc([N+](=O)[O-])cc1`, for which the inhibition (reported as % activation of signal) was -1.74%.

Consider `CC(=O)c1ccc(Nc2nc(C(N)c3ccccc3Cl)cs2)cc1` (stereo not given), for which the inhibition (reported as % activation of signal) is -17.7%.

As to `Cc1ccc(OCC(=O)Nc2ccc(-c3nnc(-c4ccco4)o3)cc2)cc1`, the inhibition (reported as % activation of signal) was 56% (active).

With `CCCCNC(=O)C1CCCNC1=O` (stereo not given), the inhibition (reported as % activation of signal) was 2.28%.

For the compound `COc1ccc(CNC(=O)C(NS(=O)(=O)c2cccc3nsnc23)C(C)C)cc1` (stereo not given), the inhibition (reported as % activation of signal) is 2.57%.

`C=CCN1CCN(C(=O)CCCc2ccccc2)CC1`: the inhibition (reported as % activation of signal) is 0.85%.

With `CC(=O)Nc1ccc(S(=O)(=O)Nc2cc(C)cn(Cc3ccc(C)cc3)c2=O)cc1`, the inhibition (reported as % activation of signal) was -4.47%.

Consider `CC(C)(C)C1C/C(=C/c2ccco2)C(=O)/C(=C/c2ccco2)C1` (stereo not given), for which the inhibition (reported as % activation of signal) was 95.9% (active).

As for `COc1cccc(N2CCN(C(=O)C3CCCN(S(=O)(=O)c4cnc[nH]4)C3)CC2)c1` (stereo not given), the inhibition (reported as % activation of signal) is -15.4%.

On to `Cc1nn(C)cc1CNC(=O)Nc1ccc(Cl)cc1`, for which the inhibition (reported as % activation of signal) is -5.06%.

Take `CC(=O)Nc1cccc(C(=O)OCC(=O)Nc2nnc(-c3ccccc3)o2)c1`: the inhibition (reported as % activation of signal) is 1.02%.

Take `Cc1ccc(/C=C/C(=O)OCC(=O)Nc2cccnc2Cl)cc1`: the inhibition (reported as % activation of signal) was 0.14%.

Take `CCOC(=O)C1CCCN(C(=O)c2ccc(N(C)C)cc2)CC1` (stereo not given): the inhibition (reported as % activation of signal) was -7.05%.

As to `COc1ccc2sc(-c3ccc(S(C)(=O)=O)cc3)c(C#Cc3cncn3C)c2c1`, the inhibition (reported as % activation of signal) is -10.4%.

Turning to `CCCS(=O)(=O)NC(=O)C1(C)CCN(C(=O)c2sccc2C)C1` (stereo not given), the inhibition (reported as % activation of signal) was -0.36%.

In the case of `CCC(=O)Nc1ccc(-c2ccc(N3CCCCC3)nn2)cc1`, the inhibition (reported as % activation of signal) is -8.26%.

In the case of `Cc1cc(C(=O)N2CCCC2(C)C(=O)O)c(C)o1` (stereo not given), the inhibition (reported as % activation of signal) was 8.96%.

`Cc1c(C(=O)NCc2ccc(C#N)cc2)sc(=O)n1Cc1ccc(C(=O)N(C)C)cc1`: the inhibition (reported as % activation of signal) was 4.99%.

As for `O=C(Nc1ccc(Cl)cc1)c1cccc(OC(=S)N2CCOCC2)c1`, the inhibition (reported as % activation of signal) is 0.14%.

On to `CCCC(C(=O)NCc1ccco1)N(C(=O)CNS(=O)(=O)c1ccccc1)C1CCCC1` (stereo not given), for which the inhibition (reported as % activation of signal) was 0.13%.

On to `COc1ccc(NC(=O)CN(C)C(=O)c2cc(C3CC3)nn2-c2ccccc2)cc1`, for which the inhibition (reported as % activation of signal) was 61.4% (active).

For `Clc1ccc(C2=CSC3=Nc4cccc5cccc(c45)N23)cc1`, the inhibition (reported as % activation of signal) is 61.1% (active).

Regarding `COc1ccc(NC(=O)CCCC2CCCCC2)c(OC)c1`, the inhibition (reported as % activation of signal) was 1.18%.

For the compound `Nc1nnn(CC(=O)N/N=C/c2ccccc2)n1`, the inhibition (reported as % activation of signal) was 0.13%.

For the compound `CC(=O)c1ccc(NC(=O)CCNS(=O)(=O)c2cc(Br)cnc2N)cc1`, the inhibition (reported as % activation of signal) was 2.08%.

As for `N#CC(C#N)=CN=c1ccn(Cc2ccc(Cl)cc2Cl)cc1`, the inhibition (reported as % activation of signal) was -4.93%.

For `CCOC(=O)/C(C#N)=C/c1ccc(OCC(=O)Nc2ccccc2)c(OC)c1`, the inhibition (reported as % activation of signal) is 59.5% (active).

On to `CCCn1nnnc1NCc1ccc(CC)cc1`, for which the inhibition (reported as % activation of signal) was 0.45%.

For the compound `Cc1c(C(=O)N(Cc2ccccc2)Cc2cccnc2)cnn1-c1ccc(F)cc1`, the inhibition (reported as % activation of signal) is 0.01%.

Regarding `O=C(COc1ccc(/C=N/NC(=O)c2ccc(O)cc2)cc1)Nc1ccc([N+](=O)[O-])cc1`, the inhibition (reported as % activation of signal) is 54% (active).

In the case of `O=C(CCc1n[nH]c(=O)[nH]c1=O)N/N=C/c1ccc(Br)o1`, the inhibition (reported as % activation of signal) was 5.93%.

Regarding `CCc1nc2c(OCCOc3ccc(F)cc3)cccn2c1N(C)C(=O)c1ccccc1F`, the inhibition (reported as % activation of signal) was -4.23%.

For `CC(C)(C)C(=O)N(Cc1ccccc1)c1ccccn1`, the inhibition (reported as % activation of signal) is -1.5%.

Turning to `Cc1ccc(C(=O)NNC(=O)CSc2nnc3ccccn23)cc1`, the inhibition (reported as % activation of signal) is -3.3%.

Regarding `O=c1[nH]c(SCc2cccc(F)c2)nc2ccccc12`, the inhibition (reported as % activation of signal) was -0.9%.

As for `O=C(NC(Cc1ccccc1)C(=O)O)/C(=C\c1ccccc1)NC(=O)c1ccco1` (stereo not given), the inhibition (reported as % activation of signal) is -3.34%.

Turning to `Cc1cccc(C)c1OCCN1CCOCC1`, the inhibition (reported as % activation of signal) was 0.32%.

In the case of `O=C(N/N=C/c1cccc(OC(=O)c2ccc([N+](=O)[O-])cc2)c1)c1cccnc1`, the inhibition (reported as % activation of signal) is 2.43%.

Turning to `CC/C=C/C(=O)N1CC2(CC(c3cccc(NC(=O)CC)c3)=NO2)C[C@H]1C(N)=O` (stereo not given in full), the inhibition (reported as % activation of signal) is 5.63%.

For the compound `O=C(COC(=O)CCc1c[nH]c2ccccc12)Nc1cccc(Cl)c1`, the inhibition (reported as % activation of signal) is -4.28%.

Regarding `O=C1CCCC(O)=C1C=NCCc1ccccc1`, the inhibition (reported as % activation of signal) is 60.8% (active).

On to `O=C(CCC(=O)N/N=C/c1ccc(Br)o1)N/N=C/c1ccc(Br)o1`, for which the inhibition (reported as % activation of signal) was 17%.

As for `O=C(NC1CCCC1)C(NS(=O)(=O)c1ccc(Br)s1)c1ccccc1` (stereo not given), the inhibition (reported as % activation of signal) is 3.01%.

Consider `O=C(COC(=O)/C=C/c1cn(-c2ccccc2)nc1-c1cccnc1)Nc1ccc(Cl)cc1Cl`, for which the inhibition (reported as % activation of signal) was 56% (active).

In the case of `O=C(CCc1nnc2ccc(NCc3ccco3)nn12)Nc1cc(F)ccc1F`, the inhibition (reported as % activation of signal) was 29.7%.

Regarding `CCCC/C=C/c1cccc2nncn12`, the inhibition (reported as % activation of signal) is 5.75%.

Consider `COc1ccc(C)cc1NC(=O)c1cc(-c2ccccc2)nc2c1cnn2C(C)C`, for which the inhibition (reported as % activation of signal) was -4.87%.

Consider `Cc1cc(O)c(C(=O)/C=C/c2c(F)c(F)c(F)c(F)c2F)c(=O)o1`, for which the inhibition (reported as % activation of signal) is 59.4% (active).

On to `CCN(C(=O)CSc1nc2ccccc2n1CC)C1CCS(=O)(=O)C1` (stereo not given), for which the inhibition (reported as % activation of signal) is 0.17%.

In the case of `COc1ccc(NC(=O)CCn2ccnc2)c(OC)c1`, the inhibition (reported as % activation of signal) is 78.8% (active).

Turning to `CCCCCCc1cc2cc(-c3nnc(-c4ccccc4)o3)c(=O)oc2cc1O`, the inhibition (reported as % activation of signal) is 88.6% (active).

Take `COc1cc(C(C)=O)ccc1OC(C)C(=O)Nc1ccc(S(=O)(=O)N2CCCC2)cc1` (stereo not given): the inhibition (reported as % activation of signal) is -3.33%.

As for `COc1ccc(N2C(=O)CNC2=S)cc1`, the inhibition (reported as % activation of signal) was 0.19%.

As to `COc1cc(/C(=C/c2ccccc2)c2ccccc2)c2c(c1)oc1ccccc12`, the inhibition (reported as % activation of signal) is 10.2%.

Take `Cc1cccc(NC(=S)N(CCN(C)C)C(C)c2ccco2)c1` (stereo not given): the inhibition (reported as % activation of signal) was -0.09%.
